The panel holds about 83,000 compounds, 20% with a hit somewhere; the sample as a whole holds those more often.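 Treatment: one concentration, 48 hours, 96-well format. Scoring: percent growth, with anything below 10 considered active.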 A number with no mark means an inactive call. Active and inactive are the calls of the source.
Tests used:
Assay in all cases: NCI-60 one-dose screen, 48 h (100 = growth as untreated, 0 = no growth, -100 = all killed)
Conditions in all cases: 10 µM unless noted
[1] = system: DU-145 prostate
[2] = system: K-562 leukemia
[3] = system: MALME-3M melanoma
[4] = system: MDA-MB-231 breast
[5] = system: RXF 393 renal
[6] = system: SF-268 CNS
[7] = system: SF-295 CNS
[8] = system: SF-539 CNS
[9] = system: UACC-257 melanoma
[10] = system: M14 melanoma
[11] = system: HCT-15 colon
[12] = system: HT29 colon
[13] = system: SNB-75 CNS
[14] = system: SNB-19 CNS
[15] = system: U251 CNS
[16] = system: PC-3 prostate
[17] = system: SK-MEL-5 melanoma
[18] = system: UACC-62 melanoma
[19] = system: SK-MEL-28 melanoma

| SMILES | growth [1] [%] | growth [2] | growth [3] | growth [4] | growth [5] | growth [6] [%] | growth [7] | growth [8] | growth [9] | growth [10] | growth [11] | growth [12] | growth [13] | growth [14] [%] | growth [15] | growth [16] [%] | growth [17] | growth [18] [%] | growth [19] [%] |
| --- | --- | --- | --- | --- | --- | --- | --- | --- | --- | --- | --- | --- | --- | --- | --- | --- | --- | --- | --- |
| O=C(O)/C(=C/c1ccc(O)cc1)c1ccccc1 | 97.9 | 104% | 94.5% | 103% | 70.6% | 95.8 | 105% | 122% | 90.3% | 97.5% | 104% | 104% | 88.4% | 99.7 | 93.7% | 90.4 | 95.5% | 107 | 102 |
| C#CCn1c(C)cc(C)c(C#N)c1=O | 110 | 103% | 96.9% | 101% | 124% | 98.3 | 99.7% | 97.7% | 103% | 106% | 105% | 120% | 103% | 95.4 | 100% | 104 | 104% | 99 | 109 |
| C=C(C)[C@@H]1CC[C@]2(/C=N/Nc3ccncc3)CC[C@]3(C)[C@H](CC[C@@H]4[C@@]5(C)CCCNC(C)(C)[C@@H]5CC[C@]43C)[C@@H]12 | 95.7 | 7.55% (active) | 80.3% | 101% | 96.3% | 97.2 | 99.1% | 88.7% | 94.7% | 79.4% | 68.4% | 18.6% | 90.5% | 94.7 | 67.9% | 47.3 | 81.7% | 88.1 | 95.4 |
| C=C(C)[C@@H]1CC[C@]2(C(=O)NNC(=O)c3cccnc3)CC[C@]3(C)[C@H](CC[C@@H]4[C@@]5(C)CCCNC(C)(C)[C@@H]5CC[C@]43C)[C@@H]12 | 91.3 | 1.18% (active) | 66.6% | 87% | 79.7% | 87 | 90.3% | 81.3% | 61.9% | 63.8% | 62.4% | 11.3% | 80% | 91.2 | 64.6% | 50.3 | 74.4% | 91 | 90 |
| C[C@H]1[C@@H]2[C@H]3CC[C@@H]4[C@@]5(C)Cc6c([nH]c7ccccc67)C(C)(C)[C@@H]5CC[C@@]4(C)[C@]3(C)CC[C@]23CO[C@]1(C)[C@@H](C(=O)/C=C/c1ccccn1)C3 | 102 | 72.5% | 106% | 85% | 89.3% | 88.8 | 99.4% | 84.9% | 103% | 93.6% | 85.9% | 82.6% | 90.9% | 85.6 | 81.7% | 60.3 | 88.5% | 79 | 97.4 |
| C=C(C)[C@@H]1CC[C@]2(C)[C@H](CC=C3[C@@H]4CC(C)(C)CC[C@]4(C=O)CC[C@]32C)[C@@]1(C)CCCN | 93.3 | 1.54% (active) | 68.8% | 75.2% | 67.1% | 83.2 | 93.2% | 89.3% | 81% | 63.9% | 42.1% | 7.12% (active) | 87.8% | 89.1 | 69.6% | 47.5 | 83% | 87.8 | 89.4 |
| Cc1ccsc1-c1ccc2c(c1)COC2(CCCN(C)C)c1ccc(F)cc1 (centres undefined) | 60 | 1.22% (active) | -14% (active) | 51.1% | 28.2% | 65.2 | 57.1% | 67% | -10.5% (active) | -57.5% (active) | 29% | 17% | 34.9% | 67.9 | 21% | 45.6 | 0.45% (active) | 44.9 | 42.5 |
| COc1cc2nc(Cl)nc(Nc3cccc(C(=O)/C=C/c4ccc(F)cc4)c3)c2cc1OC | 85.7 | 7.78% (active) | 81.2% | 62.4% | 69.4% | 89.6 | 74.1% | 25.8% | 102% | 62% | -4.45% (active) | 16.1% | 88.3% | 50.1 | 32.6% | 46.4 | 73.4% | 51.5 | 62.6 |
| Nc1c2c(nc3ccc(Br)cc13)CC(c1ccccc1)CC2=O (centres undefined) | 24.2 | 13.4% | 51.9% | 59.6% | 21.8% | 73.3 | 9.76% (active) | 20% | 86.3% | 17.8% | 21.9% | 15.7% | -1.66% (active) | 37 | 41.8% | 40.4 | 20.1% | 38.1 | 55.5 |
| Cc1ccc(Cc2cnc(NC(=O)/C=C/c3cccc(C)c3)s2)cc1 | 16.2 | 13.7% | 31.4% | 3.61% (active) | -0.16% (active) | 44.7 | -13.6% (active) | -30.1% (active) | 67.7% | -12.4% (active) | 7.04% (active) | 0.0384% (active) | -23.6% (active) | 13.4 | 9.32% (active) | 30.3 | 12.6% | 16.3 | 50.3 |
| O=C1OC(c2ccc(Cl)c(Cl)c2)=C/C1=C/c1cccc([N+](=O)[O-])c1 | 109 | 99% | 101% | 108% | 96.4% | 97.9 | 101% | 103% | 103% | 106% | 99.1% | 93.7% | 92.9% | 94.9 | 99.2% | 97.9 | 102% | 88.7 | 105 |
| C=C(C)[C@@H]1CC[C@]2(CN)CC[C@]3(C)[C@H](CC[C@@H]4[C@@]5(C)CCC(=O)NC(C)(C)[C@@H]5CC[C@]43C)[C@@H]12 | 75 | -4.63% (active) | -14.1% (active) | 58.7% | 59% | 64.5 | 82.1% | 75.2% | 29.6% | 70.9% | 38.7% | 11.5% | 85.5% | 78.4 | 53.4% | 37.4 | 61.6% | 82.5 | 89.2 |
| COc1cc2nc(Cl)nc(Nc3cccc(C(=O)/C=C/c4ccccc4)c3)c2cc1OC | 87.7 | 9.16% (active) | 78% | 67.6% | 68.4% | 85.9 | 69.5% | 2.74% (active) | 96.5% | 51.2% | -34.1% (active) | 4.17% (active) | 62.1% | 32.9 | 21.4% | 49.2 | 68.8% | 57.8 | 56.4 |
| CCc1nnc(NC(=O)c2ccoc2COc2ccccc2)s1 | 75.4 | 12.3% | 47.5% | 55.9% | 54.2% | 66.7 | 36.1% | 43.5% | 76.9% | 11.7% | 24.3% | 28.6% | 8.1% (active) | 42.4 | 49.7% | 67 | 44.5% | 34.8 | 51.2 |
| N#C/C(=C\c1ccc(-c2ccccc2)o1)c1nc(-c2ccco2)cs1 | 107 | 93.2% | 94.8% | 86.3% | 105% | 101 | 97.6% | 94.9% | 103% | 93.8% | 47.6% | 99.8% | 91.9% | 94.1 | 98.3% | 77.8 | 73.5% | 77.9 | 105 |
| N#Cc1c(-c2ccc(O)cc2)c2c(N)nn(-c3ccccc3)c2[nH]c1=O | 109 | 107% | 105% | 97.8% | 113% | 100 | 110% | 95.7% | 109% | 99.4% | 109% | 111% | 104% | 99.8 | 103% | 102 | 98% | 96 | 109 |

— PubChem BioAssay (NCI)
